Assay outcomes: PubChem, National Center for Advancing Translational Sciences (NCATS)
HTT cytoprotect: protects HTT-Q103 PC12 cells, measured by ATP | PC12 HTT-Q103 induced, cytoprotection, ATP luminescence, 40 h | Potency, µM (top dose mostly 56.4 µM), usual class: activators | 230,000 tested, 0.14% active; also: nearly all actives have a fitted effect of over 45% in size
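Quantitative HTS on tebufenozide-induced (100 nM) PC12 cells expressing HTTQ103 exon 1–GFP; compounds tested as a concentration series; survival measured via cellular ATP.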
GLA inh pH 4.5: inhibitors of human alpha-galactosidase A at pH 4.5; activity change, negative = inhibition, % at 105 µM; P06280; AID 1467; purified enzyme, 4-MU-alpha-Gal fluorescence, pH 4.5; 230,000 tested, under 10 active
HttQ103 aggreg: mutant huntingtin aggregation inhibition; PC12 HttQ103-GFP aggregates, Acumen cytometry, 40 h; Potency, µM (series often up to 46.1 µM), most hits filed as inhibitors; 220,000 tested, 1.1% active; AID 1688; also: nearly all actives have a fitted effect of over 60% in size
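Read-out: GFP aggregate count by laser scanning cytometer (488 nm excitation, 500-530 nm emission, 1–25 µm objects >6 SD above background). Cells: PC12, inducible HTTex1-Q103-GFP, 100 nM tebufenozide; compounds titrated.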
PKM2 activator: increases activity of human pyruvate kinase M2; P14618; purified PKM2, Kinase-Glo ATP luminescence, activation; response scale: 0% is enzyme alone, no compound; Potency, µM (highest dose often 57.5 µM), usual class: activators; 260,000 tested, 0.34% active; AID 1631; also: nearly all actives have a fitted effect of over 55% in size
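Purified hPK-M2 (>95% pure) converted ADP (0.1 mM final) to ATP with 0.5 mM PEP in 50 mM imidazole pH7.2, KCl, MgCl2, Tween 20, BSA; 1 h at room temperature. ATP detected by Kinase-Glo luminescence.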
aGal spleen mod: alpha-galactosidase A (human) modulation | human spleen homogenate, 4MU-alpha-Gal fluorescence, 40 min | P06280 | 240,000 tested, 0.008% active | Potency, µM (titrated, usually from 80 µM), hits mostly inhibitors
Target sequence (P06280 32-429 limits assumed): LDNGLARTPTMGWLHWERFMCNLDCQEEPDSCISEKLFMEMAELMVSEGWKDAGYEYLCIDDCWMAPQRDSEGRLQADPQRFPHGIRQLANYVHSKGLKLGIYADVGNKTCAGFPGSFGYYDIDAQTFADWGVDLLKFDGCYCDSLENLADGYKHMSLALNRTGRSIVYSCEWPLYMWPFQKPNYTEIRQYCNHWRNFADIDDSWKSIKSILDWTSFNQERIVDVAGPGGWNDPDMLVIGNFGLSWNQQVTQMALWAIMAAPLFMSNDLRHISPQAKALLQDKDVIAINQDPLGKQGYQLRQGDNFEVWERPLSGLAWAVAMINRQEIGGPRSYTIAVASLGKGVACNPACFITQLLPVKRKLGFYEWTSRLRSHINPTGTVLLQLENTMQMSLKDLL
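Human spleen homogenate (1 ug) was the enzyme source, with 4-methylumbelliferyl-alpha-D-galactopyranoside (1 mM final) in pH 5.0 citrate buffer with 0.01% Tween-20. Compounds were titrated; after 40 min at 37C, NaOH/glycine stop, 4-MU fluorescence read; AC50 from Hill fits.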
Numbers stand for hits; [ ] = another dose, or the depositor's remark. A selection: hits, their analogues and other compounds. The true share with any hit is near 1.2%. Calls follow the shape of the dose curve; as a rule, active = well fitted curve in the direction sought with a large enough effect; inconclusive = small, poorly fitted or top-dose-only effect, or another doubt; inactive = no such curve, though single readings can be large; an effect the other way counts as inactive or inconclusive.

O=C(CSc1nnc(-c2ccco2)n1Cc1ccccc1)OC1CCCCC1 was read as HTT cytoprotect inactive, GLA inh pH 4.5 inactive, HttQ103 aggreg 32µM, PKM2 activator inactive and aGal spleen mod inactive.
CCN(CC)S(=O)(=O)c1ccc2c3c(cccc13)C(=O)N2 was read as HTT cytoprotect inactive, GLA inh pH 4.5 inactive, HttQ103 aggreg 1.6µM, PKM2 activator inactive and aGal spleen mod inactive.
COc1ccc(-c2cc(-n3c(C(F)(F)F)nc4ccccc43)n(CCC#N)n2)cc1 was read as HTT cytoprotect inactive, GLA inh pH 4.5 inactive, HttQ103 aggreg 2.8µM, PKM2 activator inactive and aGal spleen mod inactive.
For Cc1ccc(S(=O)(=O)Nc2ccc(O)c3cccnc23)cc1 the results were PKM2 activator 10µM.
For O=C(/C=C/c1ccc(O)cc1)OC[C@H]1O[C@@H](Oc2c(-c3ccc(O)cc3)oc3cc(O)cc(O)c3c2=O)[C@H](O)[C@@H](O)[C@@H]1O the results were aGal spleen mod inactive.
`CC1(C)CC(=O)C(C(c2ccc(F)cc2)C2C(=O)CC(C)(C)CC2=O)C(=O)C1` gave HTT cytoprotect inactive[10 µM], GLA inh pH 4.5 inactive, HttQ103 aggreg inactive, PKM2 activator inactive and aGal spleen mod inactive.
CCCCCCCCCCCCCC/C(C(=O)O)=C(\C)C(=O)O was read as aGal spleen mod inactive.
O=Cc1ccc(CO)o1 was read as HTT cytoprotect inactive and aGal spleen mod inactive.
`Cc1nn(C)c(C)c1CNC(=O)c1cnn2c1NC(c1ccccc1)CC2C(F)(F)F` (configuration not stated) gave HTT cytoprotect inactive[10 µM], GLA inh pH 4.5 inactive, HttQ103 aggreg inactive, PKM2 activator inactive and aGal spleen mod inactive.
For O=S1(=O)NCC23CCC(CC21)O3 (configuration not stated) the results were aGal spleen mod inactive.
Screening O=c1c2ccccc2sc2c(CO)ccc(NCCN3CCCCC3)c12 returned HTT cytoprotect inactive[10 µM].
For COc1ccc(NC(=O)N2CC3(CCN(C(=O)c4cc(C(F)(F)F)cc(C(F)(F)F)c4)CC3)C2)cc1 the results were HTT cytoprotect inactive and aGal spleen mod inactive.
Screening COc1ccc(-c2coc3cc(O[C@@H]4O[C@@H](CO)[C@@H](O)[C@@H](O)[C@H]4O)cc(O)c3c2=O)cc1 returned HTT cytoprotect inactive.
For Nc1nnc(Cc2ccc(Cl)c(Cl)c2)s1 the results were HTT cytoprotect inactive, GLA inh pH 4.5 inactive, HttQ103 aggreg 5.6µM, PKM2 activator inactive and aGal spleen mod inactive.
For Cc1ccc(Nc2nc(NCc3ccco3)c3ccccc3n2)cc1 the results were HTT cytoprotect inactive, GLA inh pH 4.5 inactive, HttQ103 aggreg 11.2µM, PKM2 activator inactive and aGal spleen mod inactive.
For Cn1nc(C(F)(F)F)c(/C=N/OC(=O)c2ccccc2Cl)c1SCc1ccccc1Cl the results were HTT cytoprotect inactive[10 µM], GLA inh pH 4.5 inactive, HttQ103 aggreg 10µM, PKM2 activator inactive and aGal spleen mod inactive.
COc1ccc(-c2cc(=O)c(C(=O)c3ccc(C)cc3)n[nH]2)cc1 was read as HTT cytoprotect inactive[10 µM], GLA inh pH 4.5 inactive, HttQ103 aggreg inactive, PKM2 activator inactive and aGal spleen mod 40µM.
`Nc1cccc2cc(S(=O)(=O)Nc3ccc(C(=O)O)cc3)ccc12` gave HTT cytoprotect inactive[10 µM].
O=C(CCl)Nc1cn(-c2ccccc2)nc1-c1ccccc1 was read as HTT cytoprotect inactive, GLA inh pH 4.5 inactive, HttQ103 aggreg 22µM, PKM2 activator inactive and aGal spleen mod inactive.
Screening COc1ccc(/C=N/Nc2cc(C)nc(-n3nc(C)cc3C)n2)cc1 returned HTT cytoprotect inactive[10 µM], GLA inh pH 4.5 inconclusive, HttQ103 aggreg 14.1µM, PKM2 activator inactive and aGal spleen mod inactive.
Screening O=c1ccn([C@H]2O[C@H](CO)[C@@H](O)[C@@H]2O)c(=O)[nH]1 returned HTT cytoprotect inactive.
Cn1c(SCc2cccnc2)nc2c(c1=O)SCC2 was read as HTT cytoprotect inactive[10 µM], GLA inh pH 4.5 inactive, HttQ103 aggreg inactive, PKM2 activator 28.2µM and aGal spleen mod inactive.
